Results on 108 sequences are retold here after PubChem BioAssay AID1508600 (Functional Genomics Laboratory (NCATS/FGL), 2020).

In all, about 53,000 sequences went through this assay and about 3,700 (7%) were called active. The entries come from a sample that favours actives as a whole. A number with no mark means an inactive call.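 How the source made its calls: active means gene knockdowns whose robust z-score for IL-1 alpha signal is at least 2 or at most -2, so actives lie on both sides; inactive means the rest.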

This experiment in a line: Components of the Cytosolic LPS Sensing Pathway: Gene Identification via Genome-wide siRNA Screen.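 Further: robust z of the log signal after scaling to non-targeting control siRNA wells of the plate.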 The conditions noted are these: RAW264.7 macrophages, IL-1a HTRF, actives lie on both sides, screened at 100 nM (by protocol), cells primed 5 h with Pam3CSK4 first. The method, boiled down: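 RAW264.7 mouse macrophages reverse-transfected with single siRNAs (100 nM final) for 48h, primed with Pam3CSK4 for 5 hours, then transfected with LipidA for 24 hour. Supernatant IL-1a read by HTRF; values normalized to negative-control median, log-transformed robust z-scores.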
For the sequence GAGACUAAUAUAGUGAAUGTT against Foxj1, the z-score was -0.314.

On to ACCCUUUUGUUUACACUCUTT against Olfr763, for which the z-score was -0.76.

Consider GGAGGAAAAUCAGACAGGATT against Olfr1419, for which the z-score was -0.13.

Consider GGCAUAUCCUCCUUAUCCATT against Dazl, for which the z-score was -2.2 (active).

With CGAACUUCCAAAAAGUUCATT against A430005L14Rik, the z-score is -0.498.

For CCUUCACCUGGCUAUUAGATT against Kif12, the z-score was -0.14.

On to GGAAAACAAGAAAGAUGAATT against Snupn, for which the z-score is -1.05.

On to GCGCAGUCAGACCAUAUAUTT against Fbxl5, for which the z-score is -0.874.

As to GGAGAGAAGAAAAAGAAGGTT against Rrbp1, the z-score was 0.647.

With GGCCAUGGUUCUAUAGGACTT against Zbtb37, the z-score was 0.764.

Regarding CCCGAGAUGAGGAACUUUUTT against Ndnf, the z-score is -0.359.

Regarding GGCUGCUGUUAACAAGCUGTT against Wdr13, the z-score was -2.41 (active).

For the sequence GCCAAUAAUCCACAGGCAATT against Ryk, the z-score is -0.577.

On to GGACAUGUUUGUGUUAAAGTT against Ctnna1, for which the z-score is 0.187.

On to CCAUGGUCAUCCCGAUGUUTT against Olfr1454, for which the z-score is 0.171.

For the sequence GGGCAUUGUUGAGCACCUUTT against Pgap6, the z-score is -1.81.

With CCUAUUUUAACCUUACGUGTT against Bdh1, the z-score was -0.443.

Turning to GGUCAUCAGAAUGUGAAAATT against Zfp354a, the z-score is 0.232.

For the sequence GCUCAGCUGUGGGUAAUACTT against Raver2, the z-score is -2.77 (active).

In the case of CCUUCGUGUUCACUUUAAGTT against Rpl17, the z-score was -1.5.

For the sequence GGUCUUUGUGUCCACCUACTT against Gpr162, the z-score was 0.669.

Regarding CGUAAAACUCUUAGGCAUGTT against Npm1, the z-score is 1.13.

With GGAAAACCAGAAAGAAUUUTT against Crnkl1, the z-score was -0.334.

Consider GGGCGAUAUUAUGAGCAACTT against Atp1b2, for which the z-score was 3.78 (active).

On to UUGAUUUGGUAGCCUGCUCTT against Olfr1303, for which the z-score is 0.962.

As for GCGAUUCGUCUUCGAGUUCTT against Fam161a, the z-score is 0.483.

Take GGAACCAAUCGGGAUUUUGTT against B330016D10Rik: the z-score is 0.179.

For CCUUCAGUGGUUUGAACCGTT against Dnd1, the z-score is 2.59 (active).

Take GGGUUCGAGGAAAAGGAAGTT against Acsf3: the z-score is 0.65.

Consider GGCUUCCUUUUUGAAGCUATT against Slc35b4, for which the z-score was 0.258.

As to CCACUUUCUAGAAAUCCUATT against Tmem41a, the z-score was -2.14 (active).

Consider GCACCAUGAAUUCUAUUGCTT against Kcnmb1, for which the z-score was -0.24.

As for GGAACAUCCAGUCUCUCACTT against Fbxo31, the z-score was 0.244.

With GGAAAACUUUCAAAGAGAUTT against Mc4r, the z-score is 0.24.

On to GGGCAGUAAGACCUUCAUGTT against Dhcr24, for which the z-score is 0.685.

Consider GGCAUUGAGAAGUUUGAAGTT against Fmo9, for which the z-score was -1.07.

Turning to CGCUCACUGGUUUUUAAUUTT against Itpripl2, the z-score was 0.694.

GCUAGUUAAGAGGAGGCUGTT against Nob1: the z-score is -0.252.

As for GACAGAAAUAUAGACUCGATT against Ppp1r42, the z-score is -2.45 (active).

In the case of GGCAAAUGGAAACAGCCAUTT against Serpina1d, the z-score is -1.56.

Consider CCCUGUCUUUCCUAGGCCATT against Mcat, for which the z-score is -3.3 (active).

As for GGAGUUUGUGAAUAAAUGUTT against Map2k2, the z-score is 0.177.

On to GGAAGUCAACAAUGCAUUCTT against Olfr1451, for which the z-score was -0.133.

For the sequence UAAAAAUGAGCCGGGCAAUTT against Ms4a5, the z-score was 1.42.

On to CCAAGGAGCAUUCUUUGGUTT against 1700024B05Rik, for which the z-score is -0.0487.

In the case of GGCAAAAGAAUCGUUCUCATT against Ppat, the z-score is -0.848.

With GGAGGAGAAUGCCACAACUTT against Cd320, the z-score was -0.227.

Regarding GCUGAAGUUCGUACCCUACTT against Osbp2, the z-score was -2.42 (active).

As for GGCGUGAAAAUAGGAGAAUTT against Extl2, the z-score is -1.77.

Regarding CGACCUGAAAGAUUCGGAATT against Ppara, the z-score was -1.04.

GCAUUUCCCAGCCUGAUACTT against Aif1l: the z-score was -0.584.

In the case of GGCUACAAGUGGGAAUUCATT against Cmtm2b, the z-score was 1.61.

Consider CGGAACCUUAUUUAAAACUTT against Sirt5, for which the z-score was 0.732.

On to GCUAACCCUCGUUUAGAAGTT against Apol9b, for which the z-score is 0.529.

As for GCCUUAUGGUUUUGUAUUUTT against Nap1l1, the z-score is -2.38 (active).

On to GGAAUAACAGCCUUGUAUUTT against Slc25a15, for which the z-score was -0.145.

In the case of GGUAGACUCUAGAUUAAGATT against Srrm2, the z-score was -0.58.

In the case of “GGAGACAUGCAAUGAACUUTT against Ica1l”, the z-score was 1.02.

Turning to CCAUUGCAGCAUACUGUCCTT against Serpina1b, the z-score was -0.402.

As for GGGCUCCAAUUUGCUACCATT against Grp, the z-score was 0.342.

As for GGAAAUUCACAAACAUGGATT against Gins3, the z-score was -1.76.

As to GCUGGCCAAACUUGACAGUTT against Wwc1, the z-score was 2.05 (active).

Regarding GGAGCGCGUGAAACUGUCUTT against Fbxw4, the z-score was -0.752.

Consider GUGGCAGCACGACCUAUUCTT against Alyref2, for which the z-score is -0.175.

For the sequence GGUUAGCAGGGACCUAAUGTT against Zfp94, the z-score is 2.57 (active).

Regarding GCACUACACCUCCAGUUCGTT against Gne, the z-score was 0.164.

For GGACUGUACUAUGGCUCUCTT against Nt5m, the z-score is 0.135.

CCUUCCUCGUGAUUCGCUATT against Lman2l: the z-score was -0.461.

On to GGUUGACCUGUGCUUUUCGTT against Arr3, for which the z-score was -0.625.

Take GCAAGAUGAGAAGGAUUUUTT against Zfp691: the z-score is 0.591.

Take GGCAUUUCUGUUCUGUAAGTT against Sh3bgrl: the z-score is -0.783.

Regarding GCCAACCUCUGUGUGUAUUTT against Olfr1263, the z-score is 0.799.

As to GGAGGACAUGGACACAGUCTT against Slc39a7, the z-score was -0.805.

With “GCACUGUGACGAUACAAGATT against Asb1”, the z-score was -1.17.

Turning to GCUCAGUCAUGUGACCGCATT against Fbxl18, the z-score was 2.93 (active).

For GCUUUGGACAAUAAGAAGUTT against Cdkl1, the z-score was -0.838.

For the sequence GCGAUAUUUCAAGAGAAGCTT against Evc2, the z-score is -0.372.

Consider GGAUAUGGAAGAAGUUGUGTT against Olfr1089, for which the z-score is -2.2 (active).

Regarding CCCUCUAUCCUUAAACCAUTT against Erg28, the z-score was -0.549.

Take GGUCGUCUUUUAAGAGUUUTT against Ccdc71l: the z-score was 3.03 (active).

For the sequence GGUUGAAGGAGUGUUUUAUTT against Rtcb, the z-score is 2.09 (active).

For CCAUCGACUGUUUCAUCCUTT against Olfr987, the z-score was -0.915.

Turning to GGACAAACAAGUGAAAUACTT against Morf4l1, the z-score is 0.209.

In the case of GGACGUGGGCUCUCUAGAUTT against S100a13, the z-score was 1.81.

CCUCUGUCUGCUAAUAAGATT against R3hdm4: the z-score is 1.01.

On to GGCCAUCAGUGUGGAAUGUTT against BC004004, for which the z-score is -0.19.

Regarding AUGGGAGAAUCAGCAGAACTT against Set, the z-score is -2.77 (active).

As for GGCUUAGGUGUCCGAGAAATT against Wfdc2, the z-score was -1.01.

GGGACCUACAUUACAAUUUTT against Suz12: the z-score was 1.06.

For the sequence GGUGAACCUCAAUAAUAUCTT against Tmod4, the z-score was 0.274.

For the sequence GGAAAAAAUCUGCAUCCGATT against Neu1, the z-score is -0.415.

GCCUUUCUGAGGGAUUUUGTT against Eif1ad: the z-score is -1.81.

For the sequence GGGUACAACUCUUUGAAGATT against Mnat1, the z-score was 0.535.

Regarding GGCAUUGAAGGAAGUGAUCTT against Psmg3, the z-score is -2.9 (active).

In the case of GGCAGAAUCAGUUGAAAUUTT against Terf2ip, the z-score is 0.917.

For the sequence CUAGAUGCACAGAAUAGCATT against Prm1, the z-score is -1.83.

With CCAGUCUUAUCUGUAGAAGTT against Obox1, the z-score was -1.69.

Regarding GGAAUGUACCAGAAAUACUTT against 4921504E06Rik, the z-score is 3.01 (active).

In the case of GCUCCGGAAAUUGGCAUCATT against Ppp1r10, the z-score was -1.5.

For GCAGAGUUACAAGCUUUUATT against Diaph3, the z-score was -4.98 (active).

Take CCACUUAGGUUAGAAAGAATT against R3hdm1: the z-score is -0.77.

In the case of CCUACAAGAACGAAGAUUUTT against Pla2g4d, the z-score was -1.67.

With GCCUGUGUAUUACUUUUUUTT against Sned1, the z-score is -0.786.

As for GGAGGUGACCUGUAAUCCCTT against Msmb, the z-score was 0.0151.

For the sequence GGCUUCCUCCACUCUUUCCTT against Rhbg, the z-score is -1.81.

For GCAUGUGACCUCGUCUUGCTT against Apbb2, the z-score was -1.04.

Consider GGGCGACUUUAGCUUUUAUTT against Pced1b, for which the z-score was 2.51 (active).

Consider GGCAACUUAGGAGUUAGACTT against Pgam5, for which the z-score was 0.533.
